The text below walks through data of PubChem BioAssay.

Test [1] can be described thus: EMT-state selective cytotoxicity in co-culture – imaging, PC-3E GFP, TEM4-18 mCherry, primary screen (AID 1345086).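 As to all read-outs here: cells exposed to compound for 72 h before imaging.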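 As to red/green cell ratio (normalised): normalised mesenchymal count divided by normalised epithelial count so high means epithelial killing.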 The settings on record: PC-3E GFP / TEM4-18 mCherry co-culture, imaging cell counts, at 1 µM; for red/green cell ratio (normalised): actives lie on both sides, counts scaled to control wells, 1 = unselective.
The nature of test [2]: viability loss with induced miR-34 in A549 – imaging, A549 dox-inducible miR-34, nuclei and caspase counts, primary screen (AID 1347080;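 active = compounds whose cell count with miR-34 switched on is under 0.7 times the count with it off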). The settings on record: A549 miR-34 inducible, Hoechst nuclei count, 48 h.
[3] abbreviates: measured here: epithelial PC-3E GFP cell survival.
The mark [4] stands for this setting: measured here: mesenchymal TEM4-18 mCherry cell survival.
[5] abbreviates: stronger effect = lower value, cell number ratio, induced over uninduced.
Setting [6] is: measured here: relative caspase fold change +Dox/-Dox.
[7] abbreviates: measured here: total cells with miR-34 induction, stronger effect = lower value.
[8] abbreviates: measured here: total cells without miR-34 induction.

The source made the active and inactive calls.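 The calls were made as follows, unless noted: active = compounds killing one labelled cell type while sparing the other, by normalised counts and ratio limits, not self-fluorescent; inactive = the rest.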

On to `CC(=O)OCC(=O)[C@@]1(O)CCC2C3CCC4=CC(=O)C=C[C@]4(C)[C@@]3(Cl)[C@@H](Cl)C[C@@]21C` (some centres not stated), for which, in test [1], the red/green cell ratio (normalised) was 1 (inactive). Further, the normalised cell number in test [1] (setting [3]) and in test [1] (setting [4]) was 1.2 in each case. For the same molecule, the fold change in test [2] (setting [5]) is 0.864 (inactive); in test [2] (setting [6]) it was 1.22. In addition, the figures for the cell count in test [2] (setting [7]) and in test [2] (setting [8]) were 6210 and 7190, respectively.

As for `CSCC[C@H](NC(=O)[C@H](Cc1c[nH]c2ccccc12)NC(=O)[C@H](C)NC(=O)OC(C)(C)C)C(=O)N[C@@H](CC(=O)O)C(=O)N[C@@H](Cc1ccccc1)C(N)=O`, in test [1], the red/green cell ratio (normalised) is 0.98 (inactive). The normalised cell number in test [1] (setting [3]) was determined as 1.15; in test [1] (setting [4]) it was 1.13. The results for the fold change in test [2] (setting [5]) and in test [2] (setting [6]) were 0.979 (inactive) and 0.82, respectively. Further, the cell count was determined as 9410 in test [2] (setting [7]) and 9610 in test [2] (setting [8]).

Regarding `CC1(C)S[C@@H]2[C@H](NC(=O)[C@H](C(=O)O)c3cccs3)C(=O)N2[C@H]1C(=O)O`, the red/green cell ratio (normalised) in test [1] was 0.96 (inactive). For the same molecule, the normalised cell number in test [1] (setting [3]) came to 1.05; in test [1] (setting [4]) it was 1.01. Besides, the fold change in test [2] (setting [5]) is 0.949 (inactive); in test [2] (setting [6]), 0.673. The cell count in test [2] (setting [7]) came out at 9210; in test [2] (setting [8]), 9700.

With `CC(C)OC(=O)CCC/C=C\C[C@@H]1[C@@H](/C=C/C(O)COc2cccc(C(F)(F)F)c2)[C@H](O)C[C@@H]1O` (some centres not stated), in test [1], the red/green cell ratio (normalised) was 0.87 (inactive). Besides, the normalised cell number is 1.24 in test [1] (setting [3]) and 1.08 in test [1] (setting [4]). Moreover, the values for the fold change in test [2] (setting [5]) and in test [2] (setting [6]) were 0.865 (inactive) and 1.12, respectively. Moreover, the values for the cell count in test [2] (setting [7]) and in test [2] (setting [8]) were 8710 and 10100, respectively.

As to `CC12CCC3c4ccc(O)cc4CCC3C1C[C@H](O)[C@@H]2O` (some centres not stated), in test [1], the red/green cell ratio (normalised) was 0.97 (inactive). Further, the figures for the normalised cell number in test [1] (setting [3]) and in test [1] (setting [4]) were 0.91 and 0.89, respectively. The results for the fold change in test [2] (setting [5]) and in test [2] (setting [6]) were 0.999 (inactive) and 0.736, respectively. Also, the results for the cell count in test [2] (setting [7]) and in test [2] (setting [8]) were 8330 and 8350, respectively.

With `CC(=O)OC1CC2CCC1(C)C2(C)C` (configuration not stated), the red/green cell ratio (normalised) in test [1] was 1.03 (inactive). The normalised cell number turned out to be 0.91 in test [1] (setting [3]) and 0.94 in test [1] (setting [4]). The fold change in test [2] (setting [5]) was 0.913 (inactive); in test [2] (setting [6]) it was 0.766. The cell count in test [2] (setting [7]) is 8690; in test [2] (setting [8]), 9520.

For `CC(C)C/C=C/C=C\C(=O)N[C@@H](CC(N)=O)C(=O)N[C@@H]1C(=O)N[C@H](c2ccc(O)cc2)C(=O)N[C@H](CCCN)C(=O)N[C@H]([C@H](C)O)C(=O)N[C@@H](c2ccc(O)cc2)C(=O)N[C@H](c2ccc(O)cc2)C(=O)N[C@@H]([C@H](C)O)C(=O)N[C@@H](Cc2ccccc2)C(=O)N[C@H](CCCN)C(=O)N[C@@H](c2ccc(O[C@@H]3O[C@H](CO)[C@H](O)[C@@H](O)[C@@H]3O[C@@H]3O[C@H](CO)[C@@H](O)[C@H](O)[C@H]3O)cc2)C(=O)NC(C(C)O)C(=O)N[C@@H](c2ccc(O)cc2)C(=O)NCC(=O)N[C@@H](CC(C)C)C(=O)N[C@H](C)C(=O)N[C@@H](c2ccc(O)c(Cl)c2)C(=O)O[C@@H]1C(N)=O` (some centres not stated), the red/green cell ratio (normalised) in test [1] was 0.89 (inactive). Also, the normalised cell number in test [1] (setting [3]) turned out to be 1.04; in test [1] (setting [4]), 0.93. Moreover, the fold change in test [2] (setting [5]) was 0.899 (inactive); in test [2] (setting [6]) it was 0.946. Moreover, the values for the cell count in test [2] (setting [7]) and in test [2] (setting [8]) were 8820 and 9820, respectively.

Take `CCN(CC)C(=O)C1(c2ccccc2)CC1CN` (configuration not stated): the red/green cell ratio (normalised) in test [1] was 0.9 (inactive). Moreover, the normalised cell number in test [1] (setting [3]) came to 1.08; in test [1] (setting [4]) it was 0.98. The fold change in test [2] (setting [5]) was 0.92 (inactive); in test [2] (setting [6]), 0.893. For the same molecule, the cell count in test [2] (setting [7]) came to 8180; in test [2] (setting [8]) it was 8890.

Consider `CC(=O)c1ccc2c(c1)Sc1ccccc1N2CCCN1CCN(CCO)CC1`, for which the red/green cell ratio (normalised) in test [1] is 1.02 (inactive). The normalised cell number turned out to be 1.21 in test [1] (setting [3]) and 1.23 in test [1] (setting [4]). The fold change in test [2] (setting [5]) was 0.952 (inactive); in test [2] (setting [6]) it was 0.758. Moreover, the cell count worked out at 8860 in test [2] (setting [7]) and 9300 in test [2] (setting [8]).

As for `NCCCC(N)C(=O)O` (configuration not stated), the red/green cell ratio (normalised) in test [1] was 1.03 (inactive). The normalised cell number in test [1] (setting [3]) was determined as 0.99; in test [1] (setting [4]) it was 1.02. Further, the fold change in test [2] (setting [5]) is 0.906 (inactive); in test [2] (setting [6]), 0.95. In addition, the cell count in test [2] (setting [7]) was 8560; in test [2] (setting [8]), 9450.

`CCC(=O)OCC(=O)[C@@]1(OC(=O)CC)[C@H](C)CC2C3C([C@@H](O)C[C@@]21C)[C@@]1(C)C=CC(=O)C=C1C[C@H]3Cl` (some centres not stated): the red/green cell ratio (normalised) in test [1] was 1.28 (inactive). Besides, the normalised cell number in test [1] (setting [3]) was determined as 0.98; in test [1] (setting [4]) it was 1.25. In addition, the fold change was 0.884 (inactive) in test [2] (setting [5]) and 0.881 in test [2] (setting [6]). The cell count is 5210 in test [2] (setting [7]) and 5890 in test [2] (setting [8]).
